# Laboratory results: PMC11006913
# Where a chain is given by its changes, count along the chain named.
# Assays:
# Assay in all cases: PBM; 200 nM protein, PBS
# Settings in all cases: dsDNA, one strand shown
# [1] = target: HESX1 (Homo sapiens, UniProt Q9UBX0 95-180, R165K)
# [2] = target: HESX1 (Homo sapiens, UniProt Q9UBX0 95-180)
# [3] = target: HESX1 (Homo sapiens, UniProt Q9UBX0 95-180, P111T)
# [4] = target: HESX1 (Homo sapiens, UniProt Q9UBX0 95-180, F115L)
# [5] = target: HESX1 (Homo sapiens, UniProt Q9UBX0 95-180, R109Q)
# Chain of HESX1 (Homo sapiens, UniProt Q9UBX0 95-180, R109Q) (Q9UBX0 95-180 R109Q): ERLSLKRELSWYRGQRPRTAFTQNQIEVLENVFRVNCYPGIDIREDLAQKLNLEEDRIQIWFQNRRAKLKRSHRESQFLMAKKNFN
# [6] = target: HOXB4 (Homo sapiens, UniProt P17483 148-234)
# Chain of HOXB4 (Homo sapiens, UniProt P17483 148-234) (P17483 148-234): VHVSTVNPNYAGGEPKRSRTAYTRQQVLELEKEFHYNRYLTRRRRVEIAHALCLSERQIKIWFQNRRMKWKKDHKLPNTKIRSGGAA
# [7] = target: SHOX (Homo sapiens, UniProt O15266 103-189)
# Chain of SHOX (Homo sapiens, UniProt O15266 103-189) (O15266 103-189): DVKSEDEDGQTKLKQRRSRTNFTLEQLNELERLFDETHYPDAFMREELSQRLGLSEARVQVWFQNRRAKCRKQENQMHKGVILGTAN
# [8] = target: T1, VENTX (Homo sapiens, UniProt O95231 78-163, R121Q)
# T1 sequence: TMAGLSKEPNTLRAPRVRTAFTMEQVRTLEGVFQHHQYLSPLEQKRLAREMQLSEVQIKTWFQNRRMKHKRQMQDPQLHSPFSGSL
# [9] = target: HOXB9 (Homo sapiens, UniProt P17482 171-250, T197M)
# Chain of HOXB9 (Homo sapiens, UniProt P17482 171-250, T197M) (P17482 171-250 T197M): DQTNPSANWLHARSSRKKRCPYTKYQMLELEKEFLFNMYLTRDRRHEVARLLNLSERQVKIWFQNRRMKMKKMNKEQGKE
# [10] = target: HOXA4 (Homo sapiens, UniProt Q00056 201-287, W262R)
# Chain of HOXA4 (Homo sapiens, UniProt Q00056 201-287, W262R) (Q00056 201-287 W262R): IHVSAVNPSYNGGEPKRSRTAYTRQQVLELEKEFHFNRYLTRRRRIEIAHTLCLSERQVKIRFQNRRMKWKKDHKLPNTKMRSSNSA
# [11] = target: HOXC9 (Homo sapiens, UniProt P31274 178-260, K195R)
# Chain of HOXC9 (Homo sapiens, UniProt P31274 178-260, K195R) (P31274 178-260 K195R): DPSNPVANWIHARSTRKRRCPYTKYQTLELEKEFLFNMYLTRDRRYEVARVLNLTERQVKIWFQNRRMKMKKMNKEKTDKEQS
# [12] = target: T2, VENTX (Homo sapiens, UniProt O95231 78-163)
# T2 sequence: T1 sequence with Q44R
# [13] = target: HOXA7 (Homo sapiens, UniProt P31268 116-202)
# Chain of HOXA7 (Homo sapiens, UniProt P31268 116-202) (P31268 116-202): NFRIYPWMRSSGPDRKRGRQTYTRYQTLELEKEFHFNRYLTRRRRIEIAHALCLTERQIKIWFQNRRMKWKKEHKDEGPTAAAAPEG
# [14] = target: HOXC10 (Homo sapiens, UniProt Q9NYD6 254-340)
# Chain of HOXC10 (Homo sapiens, UniProt Q9NYD6 254-340) (Q9NYD6 254-340): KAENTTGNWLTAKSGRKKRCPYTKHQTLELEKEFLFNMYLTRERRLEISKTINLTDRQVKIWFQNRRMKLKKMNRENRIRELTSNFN
# [15] = target: ALX4 (Homo sapiens, UniProt Q9H161 200-286)
# [16] = target: T3, PAX4 (Homo sapiens, UniProt O43316 9-242, R200K)
# T3 sequence: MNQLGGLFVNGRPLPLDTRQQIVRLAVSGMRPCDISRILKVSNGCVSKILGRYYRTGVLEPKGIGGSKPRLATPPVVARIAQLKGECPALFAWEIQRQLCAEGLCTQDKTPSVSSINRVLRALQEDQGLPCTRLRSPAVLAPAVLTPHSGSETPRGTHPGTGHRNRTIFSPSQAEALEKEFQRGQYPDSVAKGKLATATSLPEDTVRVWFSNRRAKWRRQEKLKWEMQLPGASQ
# [17] = target: T4, VENTX (Homo sapiens, UniProt O95231 78-163, Y115F)
# T4 sequence: T1 sequence with Y38F, Q44R
# [18] = target: HOXB6 (Homo sapiens, UniProt P17509 132-218, K202E)
# Chain of HOXB6 (Homo sapiens, UniProt P17509 132-218, K202E) (P17509 132-218 K202E): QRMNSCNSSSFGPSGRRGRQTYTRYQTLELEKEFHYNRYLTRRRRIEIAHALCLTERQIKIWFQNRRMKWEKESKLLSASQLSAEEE
# [19] = target: ALX4 (Homo sapiens, UniProt Q9H161 200-286, Q225E)
# Chain of ALX4 (Homo sapiens, UniProt Q9H161 200-286, Q225E) (Q9H161 200-286 Q225E): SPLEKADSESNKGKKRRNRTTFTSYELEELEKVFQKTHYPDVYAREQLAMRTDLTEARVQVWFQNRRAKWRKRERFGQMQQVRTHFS
# [20] = target: HOXA2 (Homo sapiens, UniProt O43364 129-215, R185T)
# Chain of HOXA2 (Homo sapiens, UniProt O43364 129-215, R185T) (O43364 129-215 R185T): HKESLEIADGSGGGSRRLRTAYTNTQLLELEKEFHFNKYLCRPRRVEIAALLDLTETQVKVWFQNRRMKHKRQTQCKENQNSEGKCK
# [21] = target: HOXA4 (Homo sapiens, UniProt Q00056 201-287, R217L)
# Chain of HOXA4 (Homo sapiens, UniProt Q00056 201-287, R217L) (Q00056 201-287 R217L): as the sequence (Q00056 201-287 W262R) above, with R17L, R62W counted along it
# [22] = target: HOXB9 (Homo sapiens, UniProt P17482 171-250)
# Chain of HOXB9 (Homo sapiens, UniProt P17482 171-250) (P17482 171-250): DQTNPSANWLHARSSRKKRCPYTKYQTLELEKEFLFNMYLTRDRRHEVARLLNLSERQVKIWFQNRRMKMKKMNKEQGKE
# [23] = target: HOXB4 (Homo sapiens, UniProt P17483 148-234, V174I)
# Chain of HOXB4 (Homo sapiens, UniProt P17483 148-234, V174I) (P17483 148-234 V174I): as the sequence (P17483 148-234) above, with V27I counted along it
# [24] = target: HOXC9 (Homo sapiens, UniProt P31274 178-260)
# Chain of HOXC9 (Homo sapiens, UniProt P31274 178-260) (P31274 178-260): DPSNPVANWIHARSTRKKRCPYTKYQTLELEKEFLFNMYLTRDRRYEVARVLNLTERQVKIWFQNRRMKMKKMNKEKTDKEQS
# [25] = target: ALX1 (Homo sapiens, UniProt Q15699 118-204, L144V)
# Chain of ALX1 (Homo sapiens, UniProt Q15699 118-204, L144V) (Q15699 118-204 L144V): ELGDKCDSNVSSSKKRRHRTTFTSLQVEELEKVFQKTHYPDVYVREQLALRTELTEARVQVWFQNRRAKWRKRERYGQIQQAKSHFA
# [26] = target: ALX3 (Homo sapiens, UniProt O95076 139-225, N203Q)
# Chain of ALX3 (Homo sapiens, UniProt O95076 139-225, N203Q) (O95076 139-225 N203Q): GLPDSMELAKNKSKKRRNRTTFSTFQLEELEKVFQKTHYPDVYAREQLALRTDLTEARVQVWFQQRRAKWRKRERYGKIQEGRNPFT
# [27] = target: HOXD13 (Homo sapiens, UniProt P35453 263-343, T313R)
# Chain of HOXD13 (Homo sapiens, UniProt P35453 263-343, T313R) (P35453 263-343 T313R): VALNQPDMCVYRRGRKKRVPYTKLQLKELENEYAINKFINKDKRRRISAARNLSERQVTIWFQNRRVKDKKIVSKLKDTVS
# [28] = target: SHOX (Homo sapiens, UniProt O15266 103-189, R173C)
# Chain of SHOX (Homo sapiens, UniProt O15266 103-189, R173C) (O15266 103-189 R173C): as the sequence (O15266 103-189) above, with R71C counted along it
# [29] = target: HOXC9 (Homo sapiens, UniProt P31274 178-260, R193K)
# Chain of HOXC9 (Homo sapiens, UniProt P31274 178-260, R193K) (P31274 178-260 R193K): as the sequence (P31274 178-260) above, with R16K counted along it
# [30] = target: HOXA2 (Homo sapiens, UniProt O43364 129-215, R185K)
# Chain of HOXA2 (Homo sapiens, UniProt O43364 129-215, R185K) (O43364 129-215 R185K): as the sequence (O43364 129-215 R185T) above, with T57K counted along it
# [31] = target: ALX1 (Homo sapiens, UniProt Q15699 118-204, L144R)
# Chain of ALX1 (Homo sapiens, UniProt Q15699 118-204, L144R) (Q15699 118-204 L144R): as the sequence (Q15699 118-204 L144V) above, with V27R counted along it
# [32] = target: HOXD13 (Homo sapiens, UniProt P35453 263-343)
# Chain of HOXD13 (Homo sapiens, UniProt P35453 263-343) (P35453 263-343): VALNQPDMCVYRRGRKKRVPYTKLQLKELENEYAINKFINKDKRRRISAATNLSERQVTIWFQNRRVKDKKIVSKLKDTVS
# [33] = target: HOXA4 (Homo sapiens, UniProt Q00056 201-287)
# Chain of HOXA4 (Homo sapiens, UniProt Q00056 201-287) (Q00056 201-287): as the sequence (Q00056 201-287 W262R) above, with R62W counted along it
# [34] = target: HOXC10 (Homo sapiens, UniProt Q9NYD6 254-340, K271E)
# Chain of HOXC10 (Homo sapiens, UniProt Q9NYD6 254-340, K271E) (Q9NYD6 254-340 K271E): as the sequence (Q9NYD6 254-340) above, with K18E counted along it
# [35] = target: ALX3 (Homo sapiens, UniProt O95076 139-225)
# Chain of ALX3 (Homo sapiens, UniProt O95076 139-225) (O95076 139-225): as the sequence (O95076 139-225 N203Q) above, with Q65N counted along it
# [36] = target: PROP1 (Homo sapiens, UniProt O75360 56-141)
# Chain of PROP1 (Homo sapiens, UniProt O75360 56-141) (O75360 56-141): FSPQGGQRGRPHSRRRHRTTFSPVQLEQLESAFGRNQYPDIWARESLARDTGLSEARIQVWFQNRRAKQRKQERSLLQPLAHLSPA
# [37] = target: PROP1 (Homo sapiens, UniProt O75360 56-141, R99H)
# Chain of PROP1 (Homo sapiens, UniProt O75360 56-141, R99H) (O75360 56-141 R99H): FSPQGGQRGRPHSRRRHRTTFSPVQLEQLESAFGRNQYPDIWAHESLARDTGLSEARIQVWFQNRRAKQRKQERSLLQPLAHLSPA
# [38] = target: VAX1 (Homo sapiens, UniProt Q5SQQ9 86-172)
# Chain of VAX1 (Homo sapiens, UniProt Q5SQQ9 86-172) (Q5SQQ9 86-172): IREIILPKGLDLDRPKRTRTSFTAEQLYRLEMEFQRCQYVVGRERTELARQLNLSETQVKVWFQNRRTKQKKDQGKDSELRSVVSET
# [39] = target: ALX3 (Homo sapiens, UniProt O95076 139-225, L168Q)
# Chain of ALX3 (Homo sapiens, UniProt O95076 139-225, L168Q) (O95076 139-225 L168Q): as the sequence (O95076 139-225 N203Q) above, with L30Q, Q65N counted along it
# [40] = target: HOXD13 (Homo sapiens, UniProt P35453 263-343, T313A)
# Chain of HOXD13 (Homo sapiens, UniProt P35453 263-343, T313A) (P35453 263-343 T313A): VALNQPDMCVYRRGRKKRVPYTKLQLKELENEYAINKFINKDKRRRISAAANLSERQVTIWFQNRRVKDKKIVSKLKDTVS
# [41] = target: HOXB9 (Homo sapiens, UniProt P17482 171-250, R186Q)
# Chain of HOXB9 (Homo sapiens, UniProt P17482 171-250, R186Q) (P17482 171-250 R186Q): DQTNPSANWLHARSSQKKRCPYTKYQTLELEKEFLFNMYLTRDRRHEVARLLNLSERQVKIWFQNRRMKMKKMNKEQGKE
# [42] = target: HOXC9 (Homo sapiens, UniProt P31274 178-260, R222W)
# Chain of HOXC9 (Homo sapiens, UniProt P31274 178-260, R222W) (P31274 178-260 R222W): as the sequence (P31274 178-260) above, with R45W counted along it
# [43] = target: ALX3 (Homo sapiens, UniProt O95076 139-225, L168V)
# Chain of ALX3 (Homo sapiens, UniProt O95076 139-225, L168V) (O95076 139-225 L168V): as the sequence (O95076 139-225 N203Q) above, with L30V, Q65N counted along it
# [44] = target: PROP1 (Homo sapiens, UniProt O75360 56-141, F88S)
# Chain of PROP1 (Homo sapiens, UniProt O75360 56-141, F88S) (O75360 56-141 F88S): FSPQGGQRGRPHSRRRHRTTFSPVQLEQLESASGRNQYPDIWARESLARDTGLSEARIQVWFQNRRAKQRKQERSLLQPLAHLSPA
# [45] = target: VAX1 (Homo sapiens, UniProt Q5SQQ9 86-172, T142I)
# Chain of VAX1 (Homo sapiens, UniProt Q5SQQ9 86-172, T142I) (Q5SQQ9 86-172 T142I): as the sequence (Q5SQQ9 86-172) above, with T57I counted along it
# [46] = target: HOXA2 (Homo sapiens, UniProt O43364 129-215, Y150S)
# [47] = target: HOXA7 (Homo sapiens, UniProt P31268 116-202, W177C)
# Chain of HOXA7 (Homo sapiens, UniProt P31268 116-202, W177C) (P31268 116-202 W177C): as the sequence (P31268 116-202) above, with W62C counted along it
# [48] = target: ALX1 (Homo sapiens, UniProt Q15699 118-204)
# Chain of ALX1 (Homo sapiens, UniProt Q15699 118-204) (Q15699 118-204): as the sequence (Q15699 118-204 L144V) above, with V27L counted along it
# [49] = target: HOXA4 (Homo sapiens, UniProt Q00056 201-287, W262F)
# Chain of HOXA4 (Homo sapiens, UniProt Q00056 201-287, W262F) (Q00056 201-287 W262F): as the sequence (Q00056 201-287 W262R) above, with R62F counted along it
# [50] = target: ALX3 (Homo sapiens, UniProt O95076 139-225, N203S)
# Chain of ALX3 (Homo sapiens, UniProt O95076 139-225, N203S) (O95076 139-225 N203S): as the sequence (O95076 139-225 N203Q) above, with Q65S counted along it
# [51] = target: HOXA2 (Homo sapiens, UniProt O43364 129-215)
# Chain of HOXA2 (Homo sapiens, UniProt O43364 129-215) (O43364 129-215): as the sequence (O43364 129-215 R185T) above, with T57R counted along it
# [52] = target: VAX1 (Homo sapiens, UniProt Q5SQQ9 86-172, K157R)
# Chain of VAX1 (Homo sapiens, UniProt Q5SQQ9 86-172, K157R) (Q5SQQ9 86-172 K157R): as the sequence (Q5SQQ9 86-172) above, with K72R counted along it
# [53] = target: HOXB6 (Homo sapiens, UniProt P17509 132-218)
# Chain of HOXB6 (Homo sapiens, UniProt P17509 132-218) (P17509 132-218): as the sequence (P17509 132-218 K202E) above, with E71K counted along it
# Chain of HESX1 (Homo sapiens, UniProt Q9UBX0 95-180) (Q9UBX0 95-180): as the sequence (Q9UBX0 95-180 R109Q) above, with Q15R counted along it
# Chain of HESX1 (Homo sapiens, UniProt Q9UBX0 95-180, F115L) (Q9UBX0 95-180 F115L): as the sequence (Q9UBX0 95-180 R109Q) above, with Q15R, F21L counted along it
# Chain of HESX1 (Homo sapiens, UniProt Q9UBX0 95-180, R165K) (Q9UBX0 95-180 R165K): as the sequence (Q9UBX0 95-180 R109Q) above, with Q15R, R71K counted along it
# Chain of HESX1 (Homo sapiens, UniProt Q9UBX0 95-180, P111T) (Q9UBX0 95-180 P111T): as the sequence (Q9UBX0 95-180 R109Q) above, with Q15R, P17T counted along it
sequence,measurement,setting,value
ATTAGTGC,binding signal,[1],"9.5 upbm affinity estimate (log intensity, higher = more binding, comparable within an allelic series)"
same,binding signal,[2],"9.81 upbm affinity estimate (log intensity, higher = more binding, comparable within an allelic series)"
same,binding signal,[3],"8.71 upbm affinity estimate (log intensity, higher = more binding, comparable within an allelic series)"
same,binding signal,[4],"6.94 upbm affinity estimate (log intensity, higher = more binding, comparable within an allelic series)"
CAAATGGG,binding signal,[1],"7.28 upbm affinity estimate (log intensity, higher = more binding, comparable within an allelic series)"
same,binding signal,[2],"7.38 upbm affinity estimate (log intensity, higher = more binding, comparable within an allelic series)"
same,binding signal,[5],"6.88 upbm affinity estimate (log intensity, higher = more binding, comparable within an allelic series)"
same,binding signal,[4],"6.73 upbm affinity estimate (log intensity, higher = more binding, comparable within an allelic series)"
CTCATTAA,binding signal,[6],"13.2 upbm affinity estimate (log intensity, higher = more binding, comparable within an allelic series)"
same,binding signal,[7],"11.5 upbm affinity estimate (log intensity, higher = more binding, comparable within an allelic series)"
same,binding signal,[8],"12 upbm affinity estimate (log intensity, higher = more binding, comparable within an allelic series)"
same,binding signal,[9],"10.1 upbm affinity estimate (log intensity, higher = more binding, comparable within an allelic series)"
same,binding signal,[10],"10.6 upbm affinity estimate (log intensity, higher = more binding, comparable within an allelic series)"
same,binding signal,[11],"12.5 upbm affinity estimate (log intensity, higher = more binding, comparable within an allelic series)"
same,binding signal,[12],"12.8 upbm affinity estimate (log intensity, higher = more binding, comparable within an allelic series)"
same,binding signal,[13],"11.5 upbm affinity estimate (log intensity, higher = more binding, comparable within an allelic series)"
same,binding signal,[14],"12.2 upbm affinity estimate (log intensity, higher = more binding, comparable within an allelic series)"
same,binding signal,[15],"13.6 upbm affinity estimate (log intensity, higher = more binding, comparable within an allelic series)"
same,binding signal,[16],"11.6 upbm affinity estimate (log intensity, higher = more binding, comparable within an allelic series)"
same,binding signal,[17],"12 upbm affinity estimate (log intensity, higher = more binding, comparable within an allelic series)"
same,binding signal,[18],"9.97 upbm affinity estimate (log intensity, higher = more binding, comparable within an allelic series)"
same,binding signal,[19],"12.6 upbm affinity estimate (log intensity, higher = more binding, comparable within an allelic series)"
same,binding signal,[20],"13.3 upbm affinity estimate (log intensity, higher = more binding, comparable within an allelic series)"
same,binding signal,[21],"12.5 upbm affinity estimate (log intensity, higher = more binding, comparable within an allelic series)"
same,binding signal,[22],"11.8 upbm affinity estimate (log intensity, higher = more binding, comparable within an allelic series)"
same,binding signal,[23],"13.9 upbm affinity estimate (log intensity, higher = more binding, comparable within an allelic series)"
same,binding signal,[24],"12.6 upbm affinity estimate (log intensity, higher = more binding, comparable within an allelic series)"
same,binding signal,[25],"11.5 upbm affinity estimate (log intensity, higher = more binding, comparable within an allelic series)"
same,binding signal,[26],"8.32 upbm affinity estimate (log intensity, higher = more binding, comparable within an allelic series)"
same,binding signal,[27],"10.7 upbm affinity estimate (log intensity, higher = more binding, comparable within an allelic series)"
same,binding signal,[28],"9.2 upbm affinity estimate (log intensity, higher = more binding, comparable within an allelic series)"
same,binding signal,[29],"12.5 upbm affinity estimate (log intensity, higher = more binding, comparable within an allelic series)"
same,binding signal,[30],"13.6 upbm affinity estimate (log intensity, higher = more binding, comparable within an allelic series)"
same,binding signal,[31],"11.2 upbm affinity estimate (log intensity, higher = more binding, comparable within an allelic series)"
same,binding signal,[32],"11.9 upbm affinity estimate (log intensity, higher = more binding, comparable within an allelic series)"
same,binding signal,[33],"14 upbm affinity estimate (log intensity, higher = more binding, comparable within an allelic series)"
same,binding signal,[34],"12 upbm affinity estimate (log intensity, higher = more binding, comparable within an allelic series)"
same,binding signal,[35],"12.3 upbm affinity estimate (log intensity, higher = more binding, comparable within an allelic series)"
same,binding signal,[36],"11 upbm affinity estimate (log intensity, higher = more binding, comparable within an allelic series)"
same,binding signal,[37],"10.6 upbm affinity estimate (log intensity, higher = more binding, comparable within an allelic series)"
same,binding signal,[38],"13.7 upbm affinity estimate (log intensity, higher = more binding, comparable within an allelic series)"
same,binding signal,[39],"10.1 upbm affinity estimate (log intensity, higher = more binding, comparable within an allelic series)"
same,binding signal,[40],"11.7 upbm affinity estimate (log intensity, higher = more binding, comparable within an allelic series)"
same,binding signal,[41],"11.5 upbm affinity estimate (log intensity, higher = more binding, comparable within an allelic series)"
same,binding signal,[42],"10.9 upbm affinity estimate (log intensity, higher = more binding, comparable within an allelic series)"
same,binding signal,[43],"9.58 upbm affinity estimate (log intensity, higher = more binding, comparable within an allelic series)"
same,binding signal,[44],"7.48 upbm affinity estimate (log intensity, higher = more binding, comparable within an allelic series)"
same,binding signal,[45],"13.5 upbm affinity estimate (log intensity, higher = more binding, comparable within an allelic series)"
same,binding signal,[46],"10.7 upbm affinity estimate (log intensity, higher = more binding, comparable within an allelic series)"
same,binding signal,[47],"8.81 upbm affinity estimate (log intensity, higher = more binding, comparable within an allelic series)"
same,binding signal,[48],"12 upbm affinity estimate (log intensity, higher = more binding, comparable within an allelic series)"
same,binding signal,[49],"12 upbm affinity estimate (log intensity, higher = more binding, comparable within an allelic series)"
same,binding signal,[50],"8.41 upbm affinity estimate (log intensity, higher = more binding, comparable within an allelic series)"
same,binding signal,[51],"12.9 upbm affinity estimate (log intensity, higher = more binding, comparable within an allelic series)"
same,binding signal,[52],"13.6 upbm affinity estimate (log intensity, higher = more binding, comparable within an allelic series)"
same,binding signal,[53],"11.9 upbm affinity estimate (log intensity, higher = more binding, comparable within an allelic series)"
